Only some compounds are listed: those with a hit (about 7.9% of all), similar ones and a draw of the others.
MARV entry inh: qHTS for inhibitors of binding or entry into cells for Marburg Virus; Marburg virus pseudotyped entry inhibition, cell reporter; Potency, µM (highest dose often 37.8 µM), for inactives: at the highest dose activity change, negative = inhibition, most hits filed as inhibitors; actives 1.8% (n = 300,000); AID 540276, 2011; calls by dose curve; tested in HEK293 cells; further: potency means the concentration at half of the fitted maximal effect
FMDV antiviral: High Throughput Screening for Foot and Mouth Disease Virus Antivirals; FMDV antiviral cell-based qHTS; Potency, µM (top dose mostly 57.9 µM), inactives show at the highest dose activity change, negative = inhibition, actives largely listed as inhibitors; actives 1.2% (n = 410,000); AID 1159524, 2015; calls by dose curve; tested in HEK293T cells; further: read-out not given here; potency means the concentration at half of the fitted maximal effect; nearly all actives have a fitted effect of over 45% in size
LASV entry inh: qHTS for Inhibitors of binding or entry into cells for Lassa Virus | actives 1.2% (n = 300,000) | Potency, µM (highest dose often 37.9 µM), inactives show top-dose activity change, negative = inhibition, most hits filed as inhibitors | Lassa virus pseudotype entry inhibition, cell reporter | AID 540256, 2011; calls by dose curve; tested in HEK293 cells; further: potency means the concentration at half of the fitted maximal effect; nearly all actives have a fitted effect of over 50% in size
HCV inh: qHTS Assay for Inhibitors of Hepatitis C Virus (HCV) | Huh7.5.1 HCVcc-Cre infection, luciferase reporter, 44 h | Potency, µM (top dose mostly 41.8 µM), for the others: at the highest dose activity change, negative = inhibition, actives largely listed as inhibitors | actives 3.4% (n = 340,000) | AID 651820, 2012; active means well fitted inhibition curve with a large enough effect; inconclusive means small, poorly fitted or top-dose-only effect, or another doubt; inactive means no such curve, though single readings can be large or run the other way; further: potency means the concentration at half of the fitted maximal effect
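Compounds are dispensed onto cells plated 4 h earlier at 1,000 per well, with HCVcc-Cre virus (about 0.5 moi) added next. Following 44 h of culture, luminescent signal is measured for 15 sec after 15 min with substrate at room temperature.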
HCMV antiviral: qHTS Assay for inhibitors of the human cytomegalovirus (HCMV); HFF cells, HCMV-luciferase reporter, 72 h; hits give low values; activity change, negative = inhibition, % at 57.5 µM; actives 4.5% (n = 410,000); in the data active means activity change below about -60%; inconclusive means no clear call, values can overlap the other calls; inactive means above about -39%
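Inhibition of viral replication was scored as loss of reporter luminescence in HFFs infected with HCMV-luciferase (MOI 1 PFU/cell) for 72 h; compounds tested at 2 doses, normalized to buffer and Salinomycin controls.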
The depositor's hits bear a star; ? = inconclusive; · = not tested or not shown; [ ] = remark or other dose. On the % scale 0 is the no-effect control and ±100 the full control effect.

SMILES	MARV entry inh	FMDV antiviral	LASV entry inh	HCV inh	HCMV antiviral
Cc1cccc(C)c1-n1nnnc1C(c1cc2ccccc2o1)N1CCN(C/C=C/c2ccccc2)CC1 (stereo not given)	·	-5.0%	·	·	-61.9*
COc1ccccc1-c1noc2nc(N(C)Cc3ccc(F)cc3)ccc12	·	·	·	·	-8.7
Cc1ccc(NC2=C/C(=N/S(=O)(=O)c3cccs3)c3ccccc3C2=O)cc1C	-6.7%	-18.3%	3.6%	7.5%	62.3
CCCCCCCCCCCCCCCCCCNc1ccn(C2OC(COP(=O)(O)OCC3OC(n4cc(F)c(=O)[nH]c4=O)CC3O)C(O)C2O)c(=O)n1 (stereo not given)	?	-4.9%	?	?	-87.9*
Cc1cc(S(=O)(=O)c2ccc(Cl)cc2)nc(S(=O)(=O)c2ccc(Cl)cc2)c1C#N	·	28.2µM*	·	·	-97.5*
COc1ccccc1NC(=O)c1ccc(CN2C(=O)C(C)=C(c3ccc(C)c(C)c3)S2(=O)=O)cc1	·	-20.3%	-13.8%[46.1 µM]	·	-6.5
CC1=C(C(=O)Nc2ccccc2C(=O)N2CCN(c3ccccc3)CC2)SCCO1	·	-24.5%	·	·	26.4
Cc1ccc(S(=O)(=O)N(CC(=O)Nc2cccc(N(C)S(C)(=O)=O)c2)c2ccc(Cl)c(Cl)c2)cc1	16.4µM*	·	?	?	-10.8
Cc1oc(-c2ccccc2NC(=O)C2CCC2)nc1CNC(=O)c1ccc2ccccc2c1	·	34.1%	·	·	·
COc1ccc(S(=O)(=O)NCC(c2ccc(N(C)C)cc2)N2CCOCC2)cc1 (stereo not given)	·	-23.0%	?	·	0.5
COc1ccc(NC(=O)C(=O)NCC2CCCN2S(=O)(=O)c2ccc(C)cc2)cc1 (stereo not given)	?	-22.5%	?	?	-85.1*
CCCCCCn1c(SCCCC)nc2c1c(=O)[nH]c(=O)n2C	-15.4%	0.0%	-2.3%	10.3%	85.0
Cc1ccc(-c2n[nH]c(=S)n2/N=C/c2c(C)nn(-c3ccccc3)c2C)cc1	?	?	?	0.5%	7.1
Cc1nn(C(=O)c2nn(C)cc2[N+](=O)[O-])c(C)c1Br	1.0%[46.1 µM]	-10.5%	0.5%	19.3%	-10.5
COc1ccc(CCNc2nc(-c3ccc(NC(C)=O)cc3)cs2)cc1OC	?	25.1µM*	?	?	-12.0
COc1ccc(NS(=O)(=O)c2cc(NC(=O)Cc3cccs3)ccc2C)cc1	?	5.2%	1.84µM*	30.4%	-8.7
COC(=O)C1=C(C(=O)OC)C(C(=O)OC)C(C(=O)OC)C(C(=O)OC)(C(=O)OC)C(C(=O)OC)=C1C(=O)OC (stereo not given)	?	39.8µM*	?	?	11.2
NS(=O)(=O)c1ccc(CCNc2ccn3nc(-c4ccc(OCCN5CCOCC5)cc4)cc3n2)cc1	·	-21.8%	·	·	-100.0*
CSc1c2c(n(CC3CCCCC3)c1CC(=O)NC1CCCCC1)CCCC2	4.6%	·	·	·	·
CCOc1cc(C(N)=O)cc(Cl)c1OCc1ccccc1	·	14.2%	·	12.6µM*	-9.7
COc1ccc(Nc2cc3c(cn2)nc(-c2ccc(OC)c(OC)c2)n3C)cn1	·	·	·	·	20.6
COc1ccc(C(=O)/C=C/c2cn(CC(O)CN3CCCCCC3)c3ccccc23)cc1OC (stereo not given)	?	-20.4%	?	·	-90.9*
CC[C@]12C(=O)N(C)C[C@H]([C@@H]3C(=O)N(Cc4ccccc4)C(=O)[C@@H]31)N2C(=O)c1ccc(F)cc1	·	-1.8%	·	3.3%	15.0
CC1CC1C(=O)Nc1nc(-c2cccs2)c(-c2cccs2)s1 (stereo not given)	-9.3%	-6.4%	-22.0%	?	105.9
CN(c1ccc(-c2csc(NC(=O)CCCc3nc4ccccc4c(=O)[nH]3)n2)cc1)S(C)(=O)=O	·	35.5µM*	·	·	-19.5
SMILES	MARV entry inh	FMDV antiviral	LASV entry inh	HCV inh	HCMV antiviral
CC1=Nc2ccccc2N=C(NC(=O)c2ccccc2)C1c1ccc(Cl)cc1 (stereo not given)	?	-16.7%	?	-23.6%	-63.0*
O=C(c1n[nH]c2c1CCCC2)N1CCOc2ccc(C(O)C3CCCCC3)cc2C1 (stereo not given)	·	-12.1%	·	·	·
Cc1ccc(-c2cc(C(F)F)n3ncc(C(=O)N4CCc5ccccc5C4)c3n2)cc1	·	-21.6%	·	11.2µM*	-24.6
CCCNC(=O)C1(C)CCN(C(=O)c2ccc3sccc3c2)C1 (stereo not given)	·	-11.7%	·	·	13.0
CS(=O)(=O)N(CC(=O)Nc1cccc([N+](=O)[O-])c1)c1ccccc1	·	10.0%	·	-5.5%	-4.5
CCn1c(=O)c(C(=O)CN2CCCc3ccccc32)c(N)n(Cc2ccccc2)c1=O	?	38.8%	?	?	-88.5*
CC(=O)Nc1cc(-c2ccc(F)cc2)cn2c(-c3ccc(S(C)(=O)=O)cc3)cnc12	·	-20.8%	·	·	12.2
O=[N+]([O-])c1ccc(N2CCCC2)cc1N1CCCC1	?	9.5%	?	2.51µM*	-25.3
O=C(/C=C/c1ccc(Br)cc1)N1CCN(Cc2ccccc2)CC1	?	-18.8%	-9.8%[46.1 µM]	6.0%	-1.9
CC1(C)CC(NC(=O)c2cccc(S(=O)(=O)N(Cc3ccccc3)c3ccccc3)c2)CC(C)(C)N1	?	-13.8%	-46.7%	2.24µM*	-17.5
CCCCOc1ccc(S(=O)(=O)Nc2ccc(NC(C)=O)cc2)cc1	-15.8%	-22.8%	-20.4%	8.91µM*	?
COc1ccc(Br)c(C(=O)Nc2cc3c(cc2N2CCOCC2)n(C)c(=O)n3C)c1	-12.0%[46.1 µM]	-21.4%	-1.1%[46.1 µM]	·	22.2
c1ccc(-c2nnsc2-c2ccccc2)cc1	·	-13.7%	·	-10.1%	·
CCOc1ccc2nc(NC(=O)c3ccccn3)sc2c1	?	-83.9%	?	?	-99.8*
O=S1(=O)CCOCCCN1Cc1ccccc1Br	·	-14.4%	·	-2.5%	-38.5
O=C1O/C(=C/c2ccccc2)c2ccccc21	6.6%	82.0%	2.1%	-20.9%	5.9
CSCCC1NC(=S)N(Cc2ccccc2)C1=O (stereo not given)	·	0.0%	·	7.4%	3.4
Cc1ccc(-c2cn(CCN)c(=O)cn2)cc1	·	·	·	·	10.8
CCn1ncc(/C=C/C(=O)Nc2c(C)nn(Cc3ccc(Cl)cc3Cl)c2C)c1C	?	-27.6%	?	?	-102.8*
CC(Oc1ccc(F)cc1)C(=O)Nc1sc2c(c1C(=O)NCc1cccnc1)CCCC2 (stereo not given)	1.1%	-19.0%	-1.9%	2.51µM*	35.6
CC1=CC(C)(C)n2c(O)c(C3=NC(=S)NC3=O)c3cc(OC(=O)c4cccc5ccccc45)cc1c32	-8.9%	?	-13.0%	?	-71.6*
O=c1oc(-c2ccccc2)cc2ccccc12	·	·	·	·	83.2
Cc1nc(CC(=O)c2c(C)cc(O)cc2O)cs1	4.0%	·	0.2%	-5.6%	-70.6*
O=C(CCl)N1c2ccccc2SCC1c1ccccc1 (stereo not given)	?	28.2µM*	?	?	-98.0*
Cc1nn(CC(=O)NC2(C#N)CCCCC2)c(C)c1[N+](=O)[O-]	·	-6.5%	·	5.2%	12.4
COc1ccc(CCNC(=O)C(=O)NCC2CCCN2S(=O)(=O)c2ccccc2)cc1OC (stereo not given)	?	22.4µM*	?	?	-3.6
COc1ccc(-c2nc(SCC(=O)NCc3ccccc3Cl)n[nH]2)cc1	·	-24.4%	?	·	-19.7
O=C(Nc1ccc(S(=O)(=O)N2CCOCC2)cc1)C1CCN(S(=O)(=O)c2ccccc2)CC1	-0.8%	-21.0%	3.3%	?	2.1
CCc1sc(C(=O)Nc2ncccc2O)cc1C	6.31µM*	-53.6%	?	-4.0%	?
